This is part of a sample that, as a whole, favours compounds with a hit. Of some 83,000 tested, about 20% had one in any assay.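 96-well plates, one dose, 48 hours. Percent growth reported; active if below 10.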 A number with no mark means an inactive call. The source made the active and inactive calls.

The values that follow come from PubChem BioAssay (NCI).

Holding throughout (test): NCI-60 one-dose screen, 48 h (100 = growth as untreated, 0 = no growth, -100 = all killed)
Holding throughout (settings): 10 µM unless noted

Test [1] has as its system NCI-H23 lung.
The test system of test [2] is NCI-H226 lung.
In test [3] the test system is NCI-H322M lung.
The test system of test [4] is HOP-62 NSCLC.
Test [5] deals with NCI-H460 lung.
Test [6] concerns NCI-H522 lung.
Test [7] has as its system A549/ATCC NSCLC.
Test [8] deals with 786-0 renal.
Test [9] relates to COLO 205 colon.
The test system of test [10] is DU-145 prostate.
Test [11] has as its system K-562 leukemia.
In test [12] the test system is MALME-3M melanoma.
The subject of test [13] is MDA-MB-231 breast.
In test [14] the test system is RXF 393 renal.
Test [15] concerns SF-268 CNS.
The test system of test [16] is SF-295 CNS.
The subject of test [17] is SF-539 CNS.
The test system of test [18] is UACC-257 melanoma.
In test [19] the test system is M14 melanoma.
For test [20], the system named is HCT-15 colon.

Turning to `O=c1cc(-c2cccnc2)oc2c1ccc1ccccc12`, the growth in [1] is 69.9%; in test [2], 91.5%; in [3], 117%; in [4], 88.6%; in test [5], 70.4%; in test [6], 62%. Also, the growth in [7] was 65.6%; in test [8], 81.3%; in [9], 80.5%; in [10] it was 88.6%; in test [11], 53.9%; in test [12] it was 156%. Further, the growth in [13] is 70.7%; in [14], 68%; in [15], 54.8%; in [16], 70.1%; in test [17], 54.6%; in test [18], 82.9%. Besides, the results for the growth in test [19] and in test [20] were 103% and 72.7%, respectively.

For the compound `Cc1ccc(C(O)C2=CC(=O)c3ccccc3C2=O)cc1` (stereo not given), the growth was 89.2% in test [1]; 94.9% in test [2]; 99.3% in test [3]; 104% in test [4]; 98.4% in [5]; 95.7% in [6]. Also, the growth in test [7] was 102%; in [8] it was 110%; in [9], 107%; in test [10] it was 111%; in [11], 112%; in test [12], 107%. Further, the growth is 71.1% in test [13]; 109% in [14]; 107% in [15]; 97.6% in test [16]; 95.3% in test [17]; 102% in test [18]. The growth was 95.7% in [19] and 93.3% in test [20].

Turning to `CC(=O)Oc1c(C)c(OC(C)=O)c2c(c1C(C)=O)OC1CC(=O)C(C(C)=O)=C(O)C21C` (stereo not given), the growth in [1] was 90.9%; in test [2], 104%; in [3] it was 105%; in [4], 89.2%; in test [5] it was 94.9%; in test [6], 91.1%. The growth in test [7] is 99%; in [8], 94.8%; in [9], 118%; in test [10], 112%; in test [11], 73.3%; in test [12], 96.9%. In addition, the growth in test [13] is 106%; in test [14], 132%; in test [15], 122%; in test [16], 92%; in [17], 98.6%; in test [18] it was 115%. The results for the growth in test [19] and in [20] were 96% and 94.8%, respectively.

With `COc1ccc(C2CC(c3ccc(OC)c(OC)c3)=NN2C(=O)c2cc(OC)c(OC)c(OC)c2)cc1` (stereo not given), the growth in test [1] is 46.6%; in test [2] it was 51.9%; in test [3], 37.7%; in test [4], 34.8%; in test [5] it was 6.07% (active); in [6], -35.9% (active). In addition, the growth was 27.2% in [7]; 26.7% in test [8]; 8.03% (active) in test [9]; 11.6% in test [10]; 28.3% in [11]; 57.7% in [12]. Also, the growth in test [13] is 12.6%; in test [14] it was -21.4% (active); in test [15], 54.7%; in test [16], 4.28% (active); in test [17], -14.5% (active); in test [18] it was 66.3%. The growth in test [19] is -11.8% (active); in test [20] it was 32.8%.

For the compound `Oc1ccc(-c2nn(-c3ccccc3)cc2-c2nc3ccccc3s2)cc1`, the growth in test [1] is 89.6%; in [2] it was 85.9%; in test [3], 97.3%; in test [4], 104%; in test [5] it was 91.3%; in [6], 101%. Also, the growth was 91.2% in test [7]; 105% in [8]; 106% in test [9]; 106% in test [10]; 78.6% in [11]; 98.8% in [12]. The growth in test [13] was 81.5%; in [14], 104%; in test [15], 97.3%; in test [16], 106%; in [17], 102%; in test [18], 107%. The growth is 101% in [19] and 81.6% in test [20].

On to `CCCc1nn(C)c2c(=O)[nH]c(-c3cc(S(=O)(=O)N4CCN(C)CC4)ccc3OCC)nc12`, for which the growth in [1] is 99%; in [2], 102%; in test [3], 101%; in [4], 104%; in [5], 114%; in test [6] it was 88.9%. Further, the growth in test [7] is 96.2%; in test [8] it was 98.5%; in [9], 99.8%; in test [10], 113%; in test [11], 97.9%; in test [12] it was 102%. Moreover, the growth was 90.5% in test [13]; 120% in test [14]; 119% in test [15]; 93% in test [16]; 111% in [17]; 97.9% in test [18]. Further, the growth in test [19] was 102%; in test [20], 103%.

With `C[n+]1c2ccccc2c(NC2CCNCC2)c2[nH]c3ccccc3c21`, the growth is 3.72% (active) in test [1]; 6.63% (active) in test [2]; -38.2% (active) in test [3]; 26.5% in test [4]; -0.0252% (active) in test [5]; -73.2% (active) in test [6]. The growth is 1.98% (active) in test [7]; 58% in test [8]; -1.65% (active) in [9]; -1.88% (active) in test [10]; 12.7% in [11]; -15.7% (active) in test [12]. The growth in test [13] is 17.1%; in test [14], -13.7% (active); in test [15], -31% (active); in test [16] it was 13.6%; in test [17], 16.7%; in [18], 57.2%. The growth in [19] is 60.1%; in test [20], 87.5%.
